Results on 40 molecules are retold here after PubChem BioAssay (NCATS).

Inconclusive results are not listed. Activity calls are given as the source filed them. Calls follow the shape of the dose curve; as a rule, active = well fitted inhibition curve with a large enough effect; inconclusive = small, poorly fitted or top-dose-only effect; inactive = flat fitted curve, though single readings scatter.
% is scaled to controls: 0 for no effect and ±100 for the full control effect.

Sequence of Calcium and integrin-binding protein 1 (Homo sapiens) (Q99828 whole entry, looked up): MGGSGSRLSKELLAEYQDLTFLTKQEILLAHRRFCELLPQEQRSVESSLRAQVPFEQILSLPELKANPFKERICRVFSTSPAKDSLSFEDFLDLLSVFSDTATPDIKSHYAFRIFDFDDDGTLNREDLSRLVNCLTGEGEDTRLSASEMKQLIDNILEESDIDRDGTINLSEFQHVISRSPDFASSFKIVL

For this assay, the target named is Calcium and integrin-binding protein 1 (Homo sapiens) (UniProt Q99828). The assay can be described thus: Primary qHTS for Identification of Calcium Integrin Binding Protein 1 (CIB1) Competitor (AID 1508620).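 Also: GST tagged CIB1 binding a fluorescein labelled alphaIIb integrin peptide tracer; top concentration of the series differs between compounds.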 The note with it: CIB1-GST / FITC-alphaIIb peptide fluorescence polarization; series mostly up to 57.7 µM; activity change, negative = inhibition: at the top concentration. An excerpt:
Assay Provider: Ulhas P. Naik, PhD Sidney Kimmel Medical College Thomas Jefferson University, Philadelphia, PA Primary function of platelets is to maintain hemostasis. At the site of vascular injury, platelets adhere to adhesive proteins such as collagen and von Willebrand factor. Adherent platelets are activated and generate soluble platelet agonists such as thrombin, ADP and thromboxane A2. Following exposure of circulating platelets to these agonists, results in platelet shape change, granule secretion and activation of platelet integrin alphaIIb-beta3. Ligand binding to activated integrin alphaIIb-beta3 triggers outside-in signaling, leading to platelet aggregation, stabilization of platelet plug, and clot retraction. Upon atherosclerotic plaque rupture also causes platelet plug formation, which underlies a number of cardiovascular diseases such as myocardial infraction and stroke. A number of anti-platelet drugs such as aspirin, clopidogrel, prasugrel, vorapaxar, and eptifibatide are currently available to prevent the thrombotic complications. However, these anti-platelet agents have several limitations including inherent variability in individual responses, developing resistance, and serious bleeding side effects. For these reasons they are not suitable for long-term protection. Based on the experiences with current anti-platelet drugs, it appears that the most useful therapeutic approach is to intersect the secondary responses such as integrin outside-in signaling or recruitment of platelets by TxA2 and secreted ADP. Compounds, which can largely preserve the primary hemostatic function of platelets but inhibit secondary response will be most desired therapeutic agents for treatment of cardiovascular disease. CIB1 is a calcium integrin binding protein, which specifically interact with the alphaIIb subunit of integrin alphaIIb-beta3. Binding of CIB1 to alphaIIb regulates the outside-in signaling in platelets, which is needed for thrombus stabilization and thrombus growth. […] Therefore, we propose that discovery of a small molecule that can prevent the association of CIB1 and alphaIIb-beta3 will be a potential anti-platelet agent that can block the thrombus formation without undue effect on hemostasis. Reference: [1] Naik MU, Nigam A, Manrai P, et al. CIB1 deficiency results in impaired thrombosis: the potential role of CIB1 in outside-in signaling through integrin alpha IIb beta 3. J Thromb Haemost.
PROTOCOL TABLES SEQUENCE No. (1, 2, 3, etc.); […] (e.g., Cells, Incubation, Reagent, etc.); VALUE and DESCRIPTION. 1; Reagent; 3 uL; Protein or buffer (4/3x) 2; Compound; 46 nL; Control inhibitor / compound library 3; Time; 15 min; Room temperature incubation 4; Reagent; 1 uL; Fluorescent labeled peptide (4x) 5; Time; 1000 rpm; Centrifuge 6; Time; 15 min; Room temperature incubation 7; Detection; Ex 480/ Em 540; ViewLux Fluorescence Read NOTES (numbers refer to sequence above) 1; Protein Mixture: C1B1-GST (final concentrations of 1 uM). […] 3; Room temperature incubation. 4; Fluorescent Labeled Peptide: FITC-aIIb (final concentration of 100 nM). Sequence of alphaIIb peptide: Acetyl-[…]-FITC (purity is 95.83%). 5; Centrifuge 1000 rpm (164 g) for 15 seconds. 6; Room temperature incubation. 7; ViewLux Fluorescent Polization Read: excitation = 480(20) / emission = 540(25) S and P; FITC Dichroic mirror.
On the technique in general: qHTS replaces the single test concentration by a dilution series.
For the molecule `CC1CCC2(NC1)OC1C(O)C3C4CCC5CC(O[C@@H]6O[C@H](CO)[C@@H](O)[C@H](O)[C@H]6O[C@@H]6O[C@@H](C)[C@H](O)[C@@H](O)[C@H]6O)CCC5(C)C4CCC3(C)C1C2C` (stereo not given in full), the “activity change, negative = inhibition” value is 5.03% [at 30.2 µM] (inactive).

On to `Cc1ccc2[nH]c(=O)c(C3=NN(C(=O)CCC(=O)O)C(c4ccc(Br)cc4)C3)c(-c3ccccc3)c2c1` (stereo not given), for which the “activity change, negative = inhibition” value is -10.2% [at 114 µM] (inactive).

For the molecule `C/C(=C\CCC(C)(C)O)CCO[C@@H]1O[C@H](CO[C@@H]2O[C@@H](C)[C@H](O)[C@@H](O)[C@H]2O)[C@@H](O)[C@H](O)[C@H]1O`, the “activity change, negative = inhibition” value was 2.94% (inactive).

Turning to `C=C[C@@](C)(CCC=C(C)C)O[C@@H]1O[C@H](CO[C@@H]2OC[C@H](O)[C@H](O)[C@H]2O)[C@@H](O)[C@H](O)[C@H]1O`, the “activity change, negative = inhibition” value is -3.99% (inactive).

As for `C=CC(C)(O)CC/C=C(\C)C(=O)O[C@@H]1[C@@H](O)[C@H](OC(C)(C=C)CC/C=C(\C)C(=O)O[C@@H]2O[C@H](CO)[C@@H](O)[C@H](O)[C@H]2O)O[C@H](CO)[C@H]1OC(=O)/C(C)=C/CCC(C)(O)C=C` (stereo not given in full), the “activity change, negative = inhibition” value was -0.0186% [at 30.2 µM] (inactive).

Turning to `COC(=O)C1=CO[C@@H](O[C@@H]2O[C@H](CO)[C@@H](O)[C@H](O)[C@H]2O)/C(=C\CO)[C@@H]1CC(=O)OCCc1ccc(O)cc1`, the “activity change, negative = inhibition” value is 5.39% (inactive).

`CC(=O)c1c(C)cccc1O[C@@H]1O[C@H](CO)[C@@H](O)[C@H](O)[C@H]1O`: the “activity change, negative = inhibition” value is -1.77% (inactive).

With `Cc1ccc(COC(=O)N2CC[C@@H](CNc3ncccn3)[C@@H](F)C2)cc1`, the “activity change, negative = inhibition” value was -5.97% [at 114 µM] (inactive).

With `O=C(OCC1=CC(Cl)C(O)C(OC(=O)c2ccccc2)C1O)c1ccccc1` (stereo not given), the “activity change, negative = inhibition” value was 1.55% [at 30.2 µM] (inactive).

Consider `CC1OC(O[C@@H]2[C@H](O)[C@@H](OC3OC(CO)C(O)C(O)C3O)[C@H](OC(=O)[C@]34CCC(C)(C)C[C@H]3C3=CCC5[C@@]6(C)CC[C@H](O[C@@H]7O[C@H](C(=O)O)[C@@H](O)[C@H](O[C@@H]8OC[C@@H](O)[C@H](O)[C@H]8O)[C@H]7O[C@@H]7O[C@H](CO)[C@H](O)[C@H](O)[C@H]7O)[C@@](C)(C=O)C6CC[C@@]5(C)[C@]3(C)C[C@H]4O)O[C@@H]2C)C(O)C(O)C1OC1OCC(O)C(O)C1O` (stereo not given in full), for which the activity change, negative = inhibition was -2.12% [at 12.4 µM] (inactive).

For `CO[C@H]1c2cc(C(C)C)c(O)c(O)c2[C@@]23CCCC(C)(C)C2[C@@H]1OC3=O` (stereo not given in full), the “activity change, negative = inhibition” value was -5.58% (inactive).

`COc1cc2c(cc1O)C(c1ccc(O)cc1)C(C)C(C)C2` (stereo not given): the “activity change, negative = inhibition” value was -5.89% [at 114 µM] (inactive).

As to `CC(=O)OC(C)(C)/C=C/C(=O)[C@](C)(O)C1[C@H](O)C[C@@]2(C)[C@@H]3CC=C4[C@@H](C[C@H](O[C@@H]5O[C@H](CO)[C@@H](O)[C@H](O)[C@H]5O)C(=O)C4(C)C)[C@]3(C)C(=O)C[C@]12C` (stereo not given in full), the “activity change, negative = inhibition” value is 1.89% [at 30.2 µM] (inactive).

With `CC(CCc1ccc(O)cc1)O[C@@H]1O[C@H](CO[C@@H]2OC(CO)[C@H](O)[C@H]2O)[C@@H](O)[C@H](O)[C@H]1O` (stereo not given in full), the “activity change, negative = inhibition” value is 2.36% (inactive).

As for `Cc1cc(-c2nncc3c(C(C)(C)C)c(OCc4ncnn4C)nn23)no1`, the “activity change, negative = inhibition” value is 0.989% [at 114 µM] (inactive).

Consider `Cc1ccc(C)c(S(=O)(=O)n2cnc3ccccc32)c1`, for which the “activity change, negative = inhibition” value is -2.81% [at 114 µM] (inactive).

For the molecule `CCC(C)/C=C(C)/C=C/C1=CC2=C(Cl)C(=O)C(C)(OC(C)=O)C(=O)C2=CN1CCCCC(N)C(=O)O` (stereo not given), the “activity change, negative = inhibition” value is -15.8% (inactive).

`C/C=C/C=C/C(=O)OC1CC/C=C/C(O)C(O)C(CCC)OC1=O` (stereo not given): the “activity change, negative = inhibition” value is 2.99% (inactive).

On to `COc1ccnc2[nH]cc(C(=O)C(=O)N3CCN(C(=O)c4ccccc4)CC3C)c12` (stereo not given), for which the “activity change, negative = inhibition” value is 22.5% [at 114 µM] (inactive).

Consider `Cc1c(F)cc(C(=O)NC2CC2)cc1-c1ccc(C(=O)NCC(C)(C)C)cn1`, for which the “activity change, negative = inhibition” value was -8.2% [at 114 µM] (inactive).

As for `CCC(=O)N1CCc2cc(OC)c(O)cc2C1`, the “activity change, negative = inhibition” value was 0.464% [at 114 µM] (inactive).

In the case of `C/C=C(\C)C(=O)O[C@H]1C=CC(=O)O[C@H]1/C=C/[C@H](O)[C@@H](C)O`, the “activity change, negative = inhibition” value was -6.39% [at 114 µM] (inactive).

In the case of `CC(=O)O[C@@H]1[C@H](O[C@@H]2OC[C@](O)(CO)[C@H]2O)[C@@H](O[C@@H]2O[C@@H](C)[C@H](O)[C@@H](O[C@@H]3O[C@H](CO)[C@@H](O)[C@H](O)[C@H]3O)[C@H]2O)[C@H](OC(=O)[C@]23CCC(C)(C)C[C@H]2C2=CCC4[C@@]5(C)C[C@H](O)[C@H](O[C@@H]6O[C@H](C(=O)O)[C@@H](O)[C@H](O)[C@H]6O)[C@@](C)(C(=O)O)C5CC[C@@]4(C)[C@]2(C)CC3)O[C@@H]1C` (stereo not given in full), the activity change, negative = inhibition is 4.9% [at 12.4 µM] (inactive).

On to `C=C(CO)C(=O)O[C@H]1C[C@@]23O[C@@H]2CC/C(=C/[C@H]2OC(=O)C(=C)[C@H]12)CO[C@H]3O`, for which the “activity change, negative = inhibition” value was -6.61% (inactive).

`CC(=O)O[C@@H]1[C@H](OC(C)=O)C[C@@]2(C)C(CC[C@@H](C)[C@]23Cc2c(O)cc4c(c2O3)CN([C@@H](CCC(=O)O)C(=O)O)C4=O)C1(C)C` (stereo not given in full): the “activity change, negative = inhibition” value is 1.58% [at 30.2 µM] (inactive).

For the molecule `C/C=C(\C)C(=O)OCC1OC(OCC2OC(OC3(CO)OC(CO)C(O)C3O)C(O)C(O)C2O)C(O)C(O)C1O` (stereo not given), the “activity change, negative = inhibition” value was -2.98% [at 30.2 µM] (inactive).

Turning to `C[C@@H]1O[C@@H](O[C@H]2[C@H](O[C@H]3[C@H](O[C@H]4CC[C@@]5(C)C(CC[C@]6(C)C5CC=C5[C@@H]7CC(C)(C)CC(=O)[C@]7(C)CC[C@]56C)[C@@]4(C)CO)O[C@H](C(=O)O)[C@@H](O)[C@@H]3O)O[C@H](CO)[C@H](O)[C@@H]2O)[C@H](O)[C@H](O)[C@H]1O` (stereo not given in full), the “activity change, negative = inhibition” value was -2.05% [at 30.2 µM] (inactive).

Turning to `Cc1nnc(-c2sc(NC(=O)[C@H](C(C)C)n3c(=O)[nH]c4ccccc4c3=O)nc2C)o1`, the “activity change, negative = inhibition” value was 2.21% [at 114 µM] (inactive).

`CC(=O)OC1(C)CC(O)C2(O)C=COC(OC3OC(CO)C(O)C(O)C3O)C12` (stereo not given): the “activity change, negative = inhibition” value was 1.59% (inactive).

Regarding `CC(C)c1ccc2c(c1)CCC1[C@](C)(C(=O)O)CCC[C@]21C` (stereo not given in full), the “activity change, negative = inhibition” value is -18% [at 114 µM] (inactive).

As to `COC(=O)C1=COC(OC2OC(CO)C(O)C(O)C2O)C2C(C)CC(=O)C12O` (stereo not given), the “activity change, negative = inhibition” value is 2.56% (inactive).

On to `NC1Nc2ccccc2C1(N)CC1NC(=O)C(Cc2ccccc2)NC(=O)C(Cc2ccccc2)NC1=O` (stereo not given), for which the “activity change, negative = inhibition” value is 3.65% (inactive).

Regarding `CC1(C)CC[C@]2(C(=O)O[C@@H]3O[C@H](CO)[C@@H](O)[C@H](O)[C@H]3O)[C@H](O)C[C@]3(C)C(=CCC4[C@@]5(C)CC[C@H](O[C@@H]6OC[C@@H](O)[C@H](O)[C@H]6O)[C@@](C)(C(=O)O)C5CC[C@]43C)[C@@H]2C1` (stereo not given in full), the “activity change, negative = inhibition” value was 1.01% [at 30.2 µM] (inactive).

For the molecule `O=C(OCc1ccccc1O[C@@H]1O[C@H](CO)[C@@H](O)[C@H](O)[C@H]1O)C1(O)C=CCCC1O` (stereo not given in full), the “activity change, negative = inhibition” value was 5.5% (inactive).

Consider `C/C=C(\C)C(=O)OCC1OC(OC2OC(CO)C(O)C(O)C2O)C(O)C(O)C1O` (stereo not given), for which the “activity change, negative = inhibition” value was -2.52% (inactive).

In the case of `CCC(=O)OCC(=O)[C@@]1(OC(=O)CC)[C@@H](C)C[C@H]2[C@@H]3CCC4=CC(=O)C=C[C@]4(C)[C@@]3(F)[C@@H](O)C[C@@]21C`, the “activity change, negative = inhibition” value was 0.145% [at 114 µM] (inactive).

Regarding `CC1=C2C(=O)C=C(CO[C@@H]3O[C@H](CO)[C@@H](O)[C@H](O)[C@H]3O)[C@@H]2[C@H]2OC(=O)[C@H](C)[C@@H]2CC1`, the “activity change, negative = inhibition” value was 3.15% (inactive).

`CC/C=C\[C@H](O)[C@H](O)C1=C(C)C(=O)[C@]2(O1)C(=O)N[C@@](O)(C(=O)c1ccccc1)[C@@H]2O`: the “activity change, negative = inhibition” value is 1.31% (inactive).

`COC(=O)C1=CO[C@@H](O[C@@H]2O[C@H](CO)[C@@H](O)[C@H](O)[C@H]2O)[C@@H]2C(CO)=CC[C@H]12`: the “activity change, negative = inhibition” value was 1.66% (inactive).

With `CCC(C)(C)C1CCc2c(sc(NC(=O)c3ccc(Br)cc3)c2C#N)C1` (stereo not given), the “activity change, negative = inhibition” value is -1.76% [at 114 µM] (inactive).
